Screening data as filed in PubChem.
MEKK2wt PB1 HTS = raises or lowers MEK5 binding to wildtype human MEKK2 PB1 domain. Q9Y2U5. binding response (% of control), % at 10 µM. AID 1531. 290,000 compounds, 1.1% hits. bead flow cytometry, Alexa488-MEK5 binding to MEKK2 WT; actives lie on both sides; in the data active = binding response below about 67% or above about 130%
MEKK2mut PB1 HTS = signal of MEK5 binding to mutant human MEKK2 PB1 domain; 290,000 compounds, 0.35% hits; AID 1530; bead flow cytometry, Alexa488-MEK5 binding to MEKK2 mutant; percent response, % at 10 µM; in the data active = percent response above about 24%, passing the limit was not always enough
ATG4B inh = ATG4B (human) cysteine protease inhibition | Q9Y4P1 | ATG4B cleavage of LC3-PLA2, NBD-HPC fluorescence, 1 h | inhibition, % at 8.33 µM | 340,000 compounds, 0.51% hits | AID 504462; in the data active = inhibition above about 40%
MEKK3 PB1 HTS = modulators (inhibitors or enhancers) of MEK5 binding to human MEKK3 PB1 domain; 290,000 compounds, 1.4% hits; bead-based flow cytometry, Alexa488-MEK5 binding to MEKK3; actives lie on both sides; 0 = blocked by unlabeled MEK5, 100 = vehicle; Q99759; binding response (% of control), % at 10 µM;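 active = binding response more than 3 SD above or below the average of its plate-row segment, actives on both sides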;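 also: Alexa488 bead fluorescence after subtracting the streptavidin-only scavenger bead signal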
UBC13 polyUb = inhibitors of human UBC13 polyubiquitin chain formation; TR-FRET; 330,000 compounds, 0.47% hits; AID 485273; P61088; inhibition, % at 20 µM; in the data active = inhibition above about 45%, passing the limit was not always enough
PREPL inhibitor = inhibits the human prolyl oligopeptidase-like enzyme. recombinant PREPL, fluorescence polarization activity-based probe. inhibition, % at 5.96 µM. 320,000 compounds, 0.68% hits. AID 2751; in the data active = inhibition above about 43%;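 also: 0% = enzyme with DMSO and 100% = wells lacking enzyme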
MEKK2wt confirm = raises or lowers MEK5 binding to wildtype human MEKK2, retest; shares compounds with MEKK3 PB1 HTS; bead flow cytometry, Alexa488-MEK5 binding to MEKK2 WT; actives lie on both sides; binding response (% of control), % at 10 µM; 5,900 compounds, 2.4% hits; AID 1892; in the data active = binding response below about 16% or above about 210%; inactive = in between
MEKK2mut-MEK5 = signal of MEK5 binding to mutant human MEKK2, retest; shares compounds with MEKK3 PB1 HTS; bead flow cytometry, Alexa488-MEK5 binding to MEKK2 mutant; percent response, % at 10 µM; 5,900 compounds, 2% hits; AID 1893; in the data active = percent response mostly above about 71%, no sharp cut-off; inactive = mostly below about 38%;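 also: higher means compound restores mutant binding toward wildtype level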
MEKK3-MEK5 inh = confirmation of inhibitors of MEK5 binding to human MEKK3; shares compounds with MEKK3 PB1 HTS; bead flow cytometry, Alexa488-MEK5 binding to MEKK3; stronger effect = lower value; binding response (% of control), % at 10 µM; 5,900 compounds, 1.8% hits;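 active = binding response below 72% of control, or above a set upper limit, though filed actives all read lower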;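 also: 100% = DMSO only wells and 0% = binding blocked by excess unlabeled MEK5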
* = called active by the depositor; x = no result given; ! = not confirmed by another sample; [ ] = dose if it differs, or a comment. Most compounds without a hit are left out; they make up all but 3.1% or so of the library.

SMILES	MEKK2wt PB1 HTS	MEKK2mut PB1 HTS	ATG4B inh	MEKK3 PB1 HTS	UBC13 polyUb	PREPL inhibitor	others
COc1cc2c3cc1Oc1c(OC)c(OC)cc4c1[C@H](Cc1ccc(cc1)Oc1cc(ccc1O)C[C@H]3N(C)CC2)N(C)CC4	x	x	-13.0	x	24.0	35.5
Fc1ccc(C(OCCN2CCCC2)c2ccc(F)cc2)cc1	107.0	-1.0	1.0	99.0	15.1	-3.1
CC(NCc1cccc(Cl)c1Cl)C(O)c1ccccc1 (stereo unspecified)	43.0*[inhibitor]	5.0	-2.9	102.0	8.9	-0.3	MEKK2wt confirm=103.0;MEKK2mut-MEK5=2.0;MEKK3-MEK5 inh=104.0
CC(NCc1ccc(Cl)cc1Cl)C(O)c1ccccc1 (stereo unspecified)	101.0	-1.0	8.2	97.0	10.5	11.9
CN1CCC2(CC1)CC(NC=O)c1ccccc1O2 (stereo unspecified)	109.0	3.0	-5.4	106.0	-7.0	10.3
CCC1C(c2ccccc2)NC(c2ccccc2)CC1(O)c1ccc(F)cc1 (stereo unspecified)	152.0*	43.0	-6.6	107.0	-5.2	-22.2	MEKK2wt confirm=122.0;MEKK2mut-MEK5=17.0;MEKK3-MEK5 inh=108.0
Oc1ccc2c3c1OC1C(O)CC[C@@]4(O)[C@@H](C2)N(CC2CCC2)CC[C@]314 (stereo partly specified)	53.0*![inhibitor]	-1.0	x	70.0	-12.5	1.0	MEKK2wt confirm=115.0;MEKK2mut-MEK5=9.0;MEKK3-MEK5 inh=108.0
COCCN1Cc2cc(=O)n3c([nH]c4ccccc43)c2C1=N	100.0	1.0	8.8	100.0	11.4	5.6
O=[N+]([O-])c1cccc(CN2CCN(Cc3ccc(Br)cc3)CC2)c1	102.0	3.0	0.4	98.0	3.9	4.2
Cc1[nH]c2ccccc2c1CCN	111.0	11.0	-4.5	106.0	1.7	18.4
CN(C)CCN=Cc1c(O)n(-c2cccc(C(F)(F)F)c2)c(=O)[nH]c1=O	-2.0*[inhibitor]	-20.0	-3.8	2.0*[inhibitor]	3.4	14.3	MEKK2wt confirm=98.0;MEKK2mut-MEK5=4.0;MEKK3-MEK5 inh=101.0
CC(=O)N1N=C2C3CCN(CC3)C2C1c1ccccc1 (stereo unspecified)	-2.0*[inhibitor]	-21.0	0.3	1.0*[inhibitor]	-4.9	-1.6	MEKK2wt confirm=99.0;MEKK2mut-MEK5=1.0;MEKK3-MEK5 inh=104.0
Cc1c2ccncc2c(C)c2c1[nH]c1ccccc12	201.0*	28.0*	-8.2	72.0*[inhibitor]	38.8	27.9	MEKK2wt confirm=195.0;MEKK2mut-MEK5=58.0;MEKK3-MEK5 inh=105.0
N#C/C=C/C#N	x	x	2.9	x	5.6	5.5
CS(=O)(=O)Nc1ccc(Cc2noc(-c3ccc4[nH]cc(CCN)c4c3)n2)cc1	156.0*!	11.0	x	107.0	35.9	-17.9	MEKK2wt confirm=131.0;MEKK2mut-MEK5=11.0;MEKK3-MEK5 inh=99.0
CC(C)(C)n1cc(C(=O)c2ccccc2OCCCF)cn1	104.0	4.0	-1.6	100.0	8.9	1.2
COc1ccc(NC(=O)[C@@H](NC(=O)N2C[C@H]3C[C@@H](C2)c2cccc(=O)n2C3)C(C)C)cc1	101.0	2.0	-14.2	101.0	1.1	4.5
O=C(O)c1cccc2c1NC(c1cccc([N+](=O)[O-])c1)C1CC(Sc3ccccc3[N+](=O)[O-])C(Cl)C21 (stereo unspecified)	82.0	-3.0	88.5*	92.0	-31.2	x
Cc1ccc2c(c1)C1CN(C)CCC1N2C(=O)c1cccs1 (stereo unspecified)	83.0	-28.0	1.3	88.0	-7.1	8.5
